The target in assay [1] is Paired box protein Pax-6 (Homo sapiens) (UniProt P26367). Put plainly: ATG_Pax6_CIS: Attagene CIS-FACTORIAL HepG2 Assay for human Paired Box 6 (PAX6) (AID 2282956). Particulars: HepG2 CIS-FACTORIAL PAX6 reporter transcription, RNA readout; actives raise or lower the signal. In outline:
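Values derive from bidirectional curve fitting of reporter mRNA signal relative to DMSO. HepG2 cells bearing transfected cis-regulated MRTUs were exposed for 24 h; transcripts were read by RT-PCR and capillary electrophoresis.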

Assay [2] can be described thus: ATG_PXRE_CIS: Attagene CIS-FACTORIAL HepG2 Assay for human Pregnane X Receptor Element (PXRE) (AID 2282957). Particulars: HepG2 Attagene CIS-FACTORIAL PXRE reporter, mRNA; actives raise or lower the signal. In outline: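 After a 24 h chemical incubation, total RNA from transfected HepG2 cells was reverse-transcribed and reporter cDNA amplified, FAM-labeled, HpaI-digested and sized by capillary electrophoresis. DMSO served as baseline for bidirectional curve fitting.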

Assay [3] in a line: ATG_PPRE_CIS: Attagene CIS-FACTORIAL HepG2 Assay for human Peroxisome Proliferator-activated Response Element (PPRE) (AID 2282958). Particulars: HepG2 PPRE cis-element reporter, Attagene transcription factor profiling; actives raise or lower the signal. In outline: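 Read-out: fluorescent reporter mRNA fragments resolved by capillary electrophoresis after RT-PCR. HepG2 cells carried transiently transfected PPRE-driven cis reporter constructs and were dosed for 24 h; gain or loss of signal fitted relative to DMSO.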

Assay [4] can be described thus: ATG_RORE_CIS: Attagene CIS-FACTORIAL HepG2 Assay for human RAR-related Orphan Receptor Element (RORE) (AID 2282959). Particulars: HepG2 Attagene cis-factorial RORE reporter, mRNA; actives raise or lower the signal. In outline:
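Readout: fluorescent reporter mRNA by RT-PCR plus capillary electrophoresis, 24 h after dosing transfected HepG2 cells. Endogenous transcription factor activity on a cis promoter element is measured. Gain or loss of signal fitted against DMSO.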

Assay [5] can be described thus: ATG_Sox_CIS: Attagene CIS-FACTORIAL HepG2 Assay for human SRY-box transcription factor (SOX) (AID 2282960). Particulars: HepG2 Attagene cis-factorial SOX reporter, mRNA; actives raise or lower the signal. The essentials: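 Read-out: fluorescent RT-PCR products of SOX1-linked reporter transcripts resolved by capillary electrophoresis, fitted bidirectionally against DMSO. Transiently transfected HepG2 cells, 24 h after chemical exposure, endogenous transcription factor activity.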

Assay [6] is described as follows: ATG_SREBP_CIS: Attagene CIS-FACTORIAL HepG2 Assay for human Sterol Regulatory Element Binding (SREBP) (AID 2282962). Particulars: HepG2 Attagene cis-factorial SREBP reporter, mRNA; actives raise or lower the signal. In outline: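 Values derive from bidirectional curve fitting with DMSO as baseline. The underlying measurement is reporter mRNA from cis-element-regulated units in transiently transfected HepG2, quantified by RT-PCR and capillary electrophoresis after 24 h exposure.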

The target of assay [7] is Signal transducer and activator of transcription 3 (Homo sapiens) (UniProt P40763). Briefly: ATG_STAT3_CIS: Attagene CIS-FACTORIAL HepG2 Assay for human Signal Transducer and Activator of Transcription 3 (STAT3) (AID 2282963). Particulars: HepG2, Attagene cis-factorial STAT3 reporter transcription; actives raise or lower the signal. In outline: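 HepG2, MRTU-transfected, 24 h dosing. RNA → RT → PCR → FAM label → HpaI → CE. Bidirectional fit vs DMSO.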

Assay [8] can be described thus: ATG_TA_CIS: Attagene CIS-FACTORIAL HepG2 Assay for human TA Basal Promoter (AID 2282964). Particulars: HepG2 Attagene CIS-factorial TA basal promoter reporter; actives raise or lower the signal. In outline:
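Steps: transfect HepG2 with MRTUs; dose 24 h; isolate RNA, DNase-treat, reverse-transcribe; PCR and FAM-label reporter cDNA; digest with HpaI 2h at 37 C; run capillary electrophoresis. Activity fitted both directions against DMSO.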

Assay [9] is described as follows: ATG_TCF_b_cat_CIS: Attagene CIS-FACTORIAL HepG2 Assay for human T-Cell-Factor with beta-catenin (TCF/b-cat) (AID 2282965). Particulars: HepG2 TCF/beta-catenin cis-reporter transcription, actives raise or lower the signal. The essentials:
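Using capillary electrophoresis as the read-out, labelled reporter cDNA fragments from transiently transfected HepG2 were sized and quantified. Exposure lasted 24 hours; activity in either direction was referenced to DMSO.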

The nature of assay [10]: ATG_TAL_CIS: Attagene CIS-FACTORIAL HepG2 Assay for human TAL Basal Promoter (AID 2282966).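 Note: background control endpoint measuring basal TAL promoter reporter mRNA not a specific factor.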 Particulars: HepG2 Attagene cis-factorial TAL promoter reporter; actives raise or lower the signal. In outline: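 Basal-promoter background-control endpoint from a multiplexed HepG2 reporter panel. Cells were exposed 24 h, then reporter mRNA was read by RT-PCR/CE fluorescence and fitted in both directions relative to DMSO.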

Assay [11] in a line: ATG_TGFb_CIS: Attagene CIS-FACTORIAL HepG2 Assay for human Transforming Growth Factor (TGF) (AID 2282967). Particulars: HepG2 Attagene CIS TGFb reporter, mRNA transcription; actives raise or lower the signal. In outline: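 Cells were dosed for 24 hours, after which total RNA was reverse-transcribed and reporter sequences amplified, labeled and sized by capillary electrophoresis. Activity was fitted in both directions against DMSO.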

The target of assay [12] is Nuclear receptor subfamily 1 group I member 3 (Homo sapiens) (UniProt Q14994). Put plainly: ATG_CAR_TRANS: Attagene TRANS-FACTORIAL HepG2 Assay for human Constitutive Androstane Receptor (CAR) (AID 2282969; active = hit-call score of the fitted dose curve at least 0.9, where 1 is the maximum;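 note: activators raise reporter mRNA above DMSO so AC50 marks induction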). Particulars: HepG2 Attagene TRANS-FACTORIAL CAR reporter. The essentials: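 Steps: transient transfection of HepG2 with multiple GAL4-UAS reporter units; 24 h compound incubation; RNA isolation, RT-PCR, 6-FAM primer extension, HpaI digest; capillary electrophoresis. Gain-of-signal relative to DMSO negative control.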

The target in assay [13] is Estrogen receptor (Homo sapiens) (UniProt P03372). Put plainly: ATG_ERa_TRANS: Attagene TRANS-FACTORIAL HepG2 Assay for human Estrogen Receptor alpha (ERa) (AID 2282970; active = hit-call score of the fitted dose curve at least 0.9, where 1 is the maximum). Particulars: HepG2 Attagene TRANS ERa GAL4 reporter, mRNA. In outline: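 Gal4-fusion ERa transactivation, measured as reporter transcript level in transiently transfected HepG2 cells. Exposure 24 h; RT-PCR plus capillary electrophoresis with fluorescence detection.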

Assay [14] concerns the target X-box-binding protein 1 (Homo sapiens) (UniProt P17861). Briefly: ATG_Xbp1_CIS: Attagene CIS-FACTORIAL HepG2 Assay for human X-box Binding Protein 1 (XBP1) (AID 2282972). Particulars: HepG2 XBP1 cis-element reporter, Attagene multiplex; actives raise or lower the signal. The essentials:
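Human hepatoma HepG2, cis-element reporter system, 24 h treatment; mRNA quantified by RT-PCR/CE fluorescence; fit relative to DMSO.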

Assay [15] can be described thus: ATG_GAL4_TRANS: Attagene TRANS-FACTORIAL HepG2 Assay for GAL4 (Internal Marker) (AID 2282976; active = hit-call score of the fitted dose curve at least 0.9, where 1 is the maximum). Particulars: HepG2 Attagene TRANS GAL4 internal marker reporter. In outline: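 Background-control readout: GAL4-UAS reporter transcript in transiently transfected HepG2 cells after 24 h compound exposure. Measured by RT-PCR, 6-FAM primer extension, HpaI digest and capillary electrophoresis; gain-of-signal fit versus DMSO.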

The target of assay [16] is Transcription factor Sp1 (Homo sapiens) (UniProt P08047). Put plainly: ATG_Sp1_CIS: Attagene CIS-FACTORIAL HepG2 Assay for human Specificity Protein 1 (Sp1) (AID 2282961). Particulars: HepG2 Sp1 cis-reporter transcription, actives raise or lower the signal. In outline:
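Read-out: fluorescence of 6-FAM-labeled, HpaI-digested RT-PCR products separated by capillary electrophoresis. HepG2 cells carried transfected cis-element reporter units and were exposed to chemicals for 24 h; gain or loss of signal fitted relative to DMSO.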

Assay [17] can be described thus: ATG_VDRE_CIS: Attagene CIS-FACTORIAL HepG2 Assay for human Vitamin D Receptor Element (VDRE) (AID 2282968). Particulars: HepG2 VDRE cis-reporter transcription, actives raise or lower the signal. In outline:
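Steps: transfect HepG2 with multiple reporter transcription units; dose chemicals 24 h; isolate RNA; RT-PCR; label with 6-FAM primer extension; HpaI digest; capillary electrophoresis. Curves fitted both directions against DMSO.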

The target of assay [18] is Steroid hormone receptor ERR1 (Homo sapiens) (UniProt P11474). Briefly: ATG_ERRa_TRANS: Attagene TRANS-FACTORIAL HepG2 Assay for human Estrogen-Related Receptor alpha (ERRa) (AID 2282971; active = hit-call score of the fitted dose curve at least 0.9, where 1 is the maximum). Particulars: HepG2 Attagene TRANS reporter, ERRa transactivation. The essentials: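 HepG2 cells transiently transfected with GAL4-UAS reporter units and chimeric NR-Gal4 constructs; after 24 hour compound incubation, reporter mRNA quantified by RT-PCR, fluorescent labelling and capillary electrophoresis, gain of signal versus DMSO.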

Assay [19] is described as follows: ATG_M_19_TRANS: Attagene TRANS-FACTORIAL HepG2 Assay for M19 Transcription Factor (Internal Marker) (AID 2282974; active = hit-call score of the fitted dose curve at least 0.9, where 1 is the maximum). Particulars: HepG2 Attagene TRANS-FACTORIAL M19 internal marker reporter. In outline:
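24 h chemical exposure of transiently transfected HepG2 (MRTU library). RNA → oligo(dT) RT → PCR → 6-FAM labelling → HpaI cut → CE fluorescence. Positive-direction fit vs DMSO baseline; background internal-marker readout.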

The target of assay [20] is Estrogen-related receptor gamma (Homo sapiens) (UniProt P62508). Put plainly: ATG_ERRg_TRANS: Attagene TRANS-FACTORIAL HepG2 Assay for human Estrogen-Related Receptor gamma (ERRg) (AID 2282977; active = hit-call score of the fitted dose curve at least 0.9, where 1 is the maximum;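 note: hits increase reporter signal over DMSO so potencies reflect activators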). Particulars: HepG2 Attagene TRANS reporter, ERRg transactivation. The essentials:
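Exogenous NR-Gal4 chimera activity measured as reporter transcript induction after 24 h in transiently transfected HepG2 cells. RNA reverse-transcribed, PCR-amplified, 6-FAM-labelled and resolved by capillary electrophoresis; increase over DMSO baseline.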

Broadly, the AC50 is the concentration at which the activity in the assay is half-maximal.

Results filed as inconclusive are left out. The source made the active and inactive calls. Rule for the calls, unless noted: active = hit-call score of the fitted dose curve at least 0.9, where 1 is the maximum; inactive = score below 0.9.

Signal transducer and activator of transcription 3 (Homo sapiens), sequence (P40763 whole entry, looked up): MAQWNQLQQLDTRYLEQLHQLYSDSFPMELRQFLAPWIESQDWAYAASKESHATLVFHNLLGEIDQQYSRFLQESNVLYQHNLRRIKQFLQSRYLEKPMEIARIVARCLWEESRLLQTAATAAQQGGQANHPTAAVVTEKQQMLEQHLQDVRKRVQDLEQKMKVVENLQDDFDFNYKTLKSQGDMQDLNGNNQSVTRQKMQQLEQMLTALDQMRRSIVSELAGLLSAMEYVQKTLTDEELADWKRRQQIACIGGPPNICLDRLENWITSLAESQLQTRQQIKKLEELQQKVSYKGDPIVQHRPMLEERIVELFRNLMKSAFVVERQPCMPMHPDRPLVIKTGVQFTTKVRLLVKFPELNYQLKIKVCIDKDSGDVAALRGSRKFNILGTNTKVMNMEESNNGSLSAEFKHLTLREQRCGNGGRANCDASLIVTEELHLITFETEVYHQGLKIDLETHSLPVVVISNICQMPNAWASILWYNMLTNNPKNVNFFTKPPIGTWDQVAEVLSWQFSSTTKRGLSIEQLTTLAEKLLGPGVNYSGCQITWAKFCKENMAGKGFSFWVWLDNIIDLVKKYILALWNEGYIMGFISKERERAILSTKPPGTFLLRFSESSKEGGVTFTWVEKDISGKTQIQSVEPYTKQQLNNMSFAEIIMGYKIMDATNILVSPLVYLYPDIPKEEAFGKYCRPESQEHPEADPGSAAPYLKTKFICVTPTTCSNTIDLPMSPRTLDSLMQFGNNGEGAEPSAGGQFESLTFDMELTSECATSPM
X-box-binding protein 1 (Homo sapiens), sequence (P17861 whole entry, looked up): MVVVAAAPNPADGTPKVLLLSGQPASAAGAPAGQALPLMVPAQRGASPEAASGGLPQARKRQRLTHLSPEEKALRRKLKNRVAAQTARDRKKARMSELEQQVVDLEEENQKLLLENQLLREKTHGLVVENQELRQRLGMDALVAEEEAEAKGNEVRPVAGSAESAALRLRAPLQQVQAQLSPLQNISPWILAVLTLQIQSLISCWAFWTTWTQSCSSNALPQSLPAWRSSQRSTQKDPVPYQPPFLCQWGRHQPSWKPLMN
Paired box protein Pax-6 (Homo sapiens), sequence (P26367 whole entry, looked up): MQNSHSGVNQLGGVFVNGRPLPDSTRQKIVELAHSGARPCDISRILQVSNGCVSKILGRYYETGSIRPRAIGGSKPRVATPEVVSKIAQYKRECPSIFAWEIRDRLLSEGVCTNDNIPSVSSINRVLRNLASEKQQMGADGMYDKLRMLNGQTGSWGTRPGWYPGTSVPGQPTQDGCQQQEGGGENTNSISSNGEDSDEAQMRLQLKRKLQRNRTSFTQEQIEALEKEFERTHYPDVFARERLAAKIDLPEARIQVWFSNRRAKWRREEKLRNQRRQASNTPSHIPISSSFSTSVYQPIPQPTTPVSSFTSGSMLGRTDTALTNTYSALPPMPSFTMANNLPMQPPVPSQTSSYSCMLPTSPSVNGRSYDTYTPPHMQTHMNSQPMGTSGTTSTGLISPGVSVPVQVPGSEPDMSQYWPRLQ
Transcription factor Sp1 (Homo sapiens), sequence (P08047 whole entry, looked up): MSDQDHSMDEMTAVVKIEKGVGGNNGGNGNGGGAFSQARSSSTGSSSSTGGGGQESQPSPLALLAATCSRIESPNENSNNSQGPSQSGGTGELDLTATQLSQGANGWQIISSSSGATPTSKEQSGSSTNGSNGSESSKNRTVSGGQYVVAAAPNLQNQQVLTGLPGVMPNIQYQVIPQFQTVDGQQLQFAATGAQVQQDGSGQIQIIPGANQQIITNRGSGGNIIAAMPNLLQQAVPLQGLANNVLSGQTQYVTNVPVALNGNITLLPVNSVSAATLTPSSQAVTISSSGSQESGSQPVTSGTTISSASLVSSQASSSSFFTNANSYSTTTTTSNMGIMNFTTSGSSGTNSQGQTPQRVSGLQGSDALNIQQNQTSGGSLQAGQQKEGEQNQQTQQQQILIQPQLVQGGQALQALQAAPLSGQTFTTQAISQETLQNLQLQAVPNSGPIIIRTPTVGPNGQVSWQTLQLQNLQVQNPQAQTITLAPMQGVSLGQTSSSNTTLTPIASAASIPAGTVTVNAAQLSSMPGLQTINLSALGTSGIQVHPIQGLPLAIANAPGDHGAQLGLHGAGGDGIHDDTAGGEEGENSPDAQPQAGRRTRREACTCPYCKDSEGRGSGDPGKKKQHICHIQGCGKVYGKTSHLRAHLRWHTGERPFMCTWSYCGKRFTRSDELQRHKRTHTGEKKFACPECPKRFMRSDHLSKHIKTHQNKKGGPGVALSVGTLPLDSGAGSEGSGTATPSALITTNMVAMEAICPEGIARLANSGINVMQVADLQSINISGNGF
Nuclear receptor subfamily 1 group I member 3 (Homo sapiens), sequence (Q14994 whole entry, looked up, the tested form may be a part): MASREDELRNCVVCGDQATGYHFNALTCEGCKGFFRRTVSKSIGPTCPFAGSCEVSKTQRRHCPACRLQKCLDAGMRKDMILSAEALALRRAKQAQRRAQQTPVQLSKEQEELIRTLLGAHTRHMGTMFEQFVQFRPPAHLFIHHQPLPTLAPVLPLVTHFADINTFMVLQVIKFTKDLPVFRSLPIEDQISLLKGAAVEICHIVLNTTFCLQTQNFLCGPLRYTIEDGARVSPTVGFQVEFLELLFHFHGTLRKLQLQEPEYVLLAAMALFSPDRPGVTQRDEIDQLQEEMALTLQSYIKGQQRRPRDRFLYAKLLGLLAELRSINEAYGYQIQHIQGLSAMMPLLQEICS
Steroid hormone receptor ERR1 (Homo sapiens), sequence (P11474 whole entry, looked up, the tested form may be a part): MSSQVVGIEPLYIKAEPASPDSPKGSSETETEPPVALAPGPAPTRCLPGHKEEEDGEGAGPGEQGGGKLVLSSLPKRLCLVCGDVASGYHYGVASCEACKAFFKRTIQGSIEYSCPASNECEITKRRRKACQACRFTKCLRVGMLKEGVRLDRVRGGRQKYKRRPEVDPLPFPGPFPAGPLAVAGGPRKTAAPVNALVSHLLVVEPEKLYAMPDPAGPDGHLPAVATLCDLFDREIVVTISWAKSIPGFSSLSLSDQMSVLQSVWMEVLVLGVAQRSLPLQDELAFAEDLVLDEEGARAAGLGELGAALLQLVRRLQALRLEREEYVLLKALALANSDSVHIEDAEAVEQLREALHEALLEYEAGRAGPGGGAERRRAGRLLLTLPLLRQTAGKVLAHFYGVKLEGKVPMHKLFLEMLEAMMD
Estrogen-related receptor gamma (Homo sapiens), sequence (P62508 whole entry, looked up, the tested form may be a part): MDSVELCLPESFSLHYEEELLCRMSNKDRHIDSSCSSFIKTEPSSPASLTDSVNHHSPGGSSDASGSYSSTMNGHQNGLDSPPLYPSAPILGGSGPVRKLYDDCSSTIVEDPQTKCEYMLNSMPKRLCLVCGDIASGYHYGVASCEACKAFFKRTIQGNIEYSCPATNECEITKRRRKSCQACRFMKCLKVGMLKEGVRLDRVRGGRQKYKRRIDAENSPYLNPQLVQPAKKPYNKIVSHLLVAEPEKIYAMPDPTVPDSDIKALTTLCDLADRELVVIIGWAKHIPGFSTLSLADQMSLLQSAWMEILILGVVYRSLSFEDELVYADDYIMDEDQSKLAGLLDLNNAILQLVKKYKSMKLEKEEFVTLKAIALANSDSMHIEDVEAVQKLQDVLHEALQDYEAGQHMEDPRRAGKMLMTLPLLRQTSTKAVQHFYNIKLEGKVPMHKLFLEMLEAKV
Estrogen receptor (Homo sapiens), sequence (P03372 whole entry, looked up, the tested form may be a part): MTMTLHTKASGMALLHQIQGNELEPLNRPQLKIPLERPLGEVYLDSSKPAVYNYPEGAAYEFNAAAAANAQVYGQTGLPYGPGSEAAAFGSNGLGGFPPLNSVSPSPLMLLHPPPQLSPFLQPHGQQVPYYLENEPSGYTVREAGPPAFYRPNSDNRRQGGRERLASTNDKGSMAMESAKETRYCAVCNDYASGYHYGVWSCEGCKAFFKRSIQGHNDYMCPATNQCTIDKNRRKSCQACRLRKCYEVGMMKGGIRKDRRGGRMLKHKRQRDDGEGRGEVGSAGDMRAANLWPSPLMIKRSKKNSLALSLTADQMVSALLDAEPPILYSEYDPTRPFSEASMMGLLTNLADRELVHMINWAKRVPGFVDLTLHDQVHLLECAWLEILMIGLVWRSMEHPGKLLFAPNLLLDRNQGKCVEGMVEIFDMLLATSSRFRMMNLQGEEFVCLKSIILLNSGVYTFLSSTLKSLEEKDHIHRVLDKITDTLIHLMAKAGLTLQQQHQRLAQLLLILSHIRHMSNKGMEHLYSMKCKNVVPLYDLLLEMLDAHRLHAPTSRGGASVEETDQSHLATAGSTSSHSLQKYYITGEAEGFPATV

Turning to `OCCCCCO`, the result in assay [1], in assay [3], in [4], in [5], in [6] and in assay [7] was inactive. Besides, the call in assay [8], in assay [9], in assay [10], in assay [11], in assay [12] and in [14] was inactive. Moreover, the compound was classed as inactive in [15]. The AC50 in assay [2] was 76.5 µM (active); in assay [13], 76.1 µM (active).
Turning to `CC(=O)OCC=Cc1ccccc1`, the call in assay [1], in assay [3], in assay [5], in assay [16], in assay [6] and in assay [7] was inactive. Further, the call in assay [8], in assay [9], in [10], in [11], in assay [17] and in [12] was inactive. Also, the call in [18], in [19] and in assay [20] was inactive. In assay [2], the AC50 is 32.1 µM (active).
Regarding `CC(=O)C(=O)O`, the result in assay [1], in [2], in [3], in assay [4], in assay [5] and in assay [6] was inactive. In addition, the call in [7], in assay [9], in [10], in [11], in assay [17] and in [14] was inactive. In [15], the call was inactive.
As for `O=[N+]([O-])c1ccc(Nc2ccc(Nc3ccccc3)c(S(=O)(=O)O)c2)c([N+](=O)[O-])c1`, the outcome in assay [1], in assay [16], in [7], in [8], in assay [10] and in assay [17] was inactive. Besides, the call in assay [15] was inactive. The concentration at half-maximal activity (AC50) in assay [2] was 27 µM (active); in assay [3] it was 49.2 µM (active); in assay [4] it was 40.1 µM (active); in [9] it was 134 µM (active); in assay [11], 148 µM (active); in assay [14] it was 172 µM (active).

For the origin of these results see PubChem BioAssay (EPA / NIEHS).
